Assay in all cases: yeast three-hybrid, YBZ-1, SC-Leu-His + 0.5 mM 3-AT, 4 days
What all share (settings): tags: N-Gal4 AD-HA kept; label: inside an RPR1-promoter hybrid RNA with tandem MS2 sites; ssRNA

The target in one assay is PUM1 PUF domain R5-IHR (Homo sapiens, UniProt Q14671 828-1176, C1007I;R1008H;Q1011R). A digest of the protocol:
(§1)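 A centromeric plasmid in strain YBZ-1 co-expressed Pumilio-1 PUF domain libraries, randomized at the three base-contacting residues of each repeat, with matching RNA elements; the strain carries a LexA–MS2 coat fusion and a HIS3 reporter. After four days on SC-Leu (input) or SC-Leu-His + 0.5 mM 3-AT (selection), the repeat regions were PCR-amplified and Illumina-sequenced. The interaction score is the log change in variant frequency from input to selection, using log2 and a pseudocount of 1 where absent.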

For a further assay, the target named is PUM1 PUF domain R5-KHV (Homo sapiens, UniProt Q14671 828-1176, C1007K;R1008H;Q1011V). A digest of the protocol:
as §1

For a further assay, the target named is PUM1 PUF domain R5-KSC (Homo sapiens, UniProt Q14671 828-1176, C1007K;R1008S;Q1011C). A digest of the protocol:
as §1

The target of a further assay is PUM1 PUF domain R4-VGL (Homo sapiens, UniProt Q14671 828-1176, N971V;H972G;Q975L). Put shortly:
as §1

Another assay addresses PUM1 PUF domain R3-GCW (Homo sapiens, UniProt Q14671 828-1176, C935G;R936C;Q939W). A digest of the protocol:
as §1

Another assay deals with PUM1 PUF domain R4-GRI (Homo sapiens, UniProt Q14671 828-1176, N971G;H972R;Q975I). A digest of the protocol: as §1
The next assay deals with T1, PUM1 PUF domain R6-RWG (Homo sapiens, UniProt Q14671 828-1176, N1043R;Y1044W;Q1047G).
T1 sequence: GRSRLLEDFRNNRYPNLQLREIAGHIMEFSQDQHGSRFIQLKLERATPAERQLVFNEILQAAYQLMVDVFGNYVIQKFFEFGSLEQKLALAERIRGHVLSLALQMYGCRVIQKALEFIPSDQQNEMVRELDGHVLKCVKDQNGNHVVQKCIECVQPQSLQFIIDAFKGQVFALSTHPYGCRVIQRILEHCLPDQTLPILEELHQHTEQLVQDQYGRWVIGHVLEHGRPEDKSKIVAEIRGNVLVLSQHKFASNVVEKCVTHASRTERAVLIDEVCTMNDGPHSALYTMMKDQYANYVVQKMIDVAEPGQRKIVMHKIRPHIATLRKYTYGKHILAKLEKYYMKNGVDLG
Put shortly:
as §1

The next assay addresses PUM1 PUF domain R7-ERA (Homo sapiens, UniProt Q14671 828-1176, S1079E;N1080R;E1083A). Put shortly: as §1
For the next assay, the target named is PUM1 PUF domain R3-RRG (Homo sapiens, UniProt Q14671 828-1176, C935R;Q939G). Put shortly:
as §1

As to “GGCUAGAACUAGUGGAUCCCCCGGCGCCCGGCGGCUCGAGCCCGGGUAAGUGUUAAUAGUCUGCAUGCCGCCGGGCGCCAUGCCUGCAGGUCGACUCUAGAAAACAUG”, the binding signal is 3.52 log2 enrichment (interaction score) in the assay with PUM1 PUF domain R5-IHR, 2.08 log2 enrichment (interaction score) with PUM1 PUF domain R5-KHV and 2.38 log2 enrichment (interaction score) in the assay with PUM1 PUF domain R5-KSC.

In the case of “GGCUAGAACUAGUGGAUCCCCCGGCGCCCGGCGGCUCGAGCCCGGGUAAGUGUAAAUAGUCUGCAUGCCGCCGGGCGCCAUGCCUGCAGGUCGACUCUAGAAAACAUG”, the binding signal with PUM1 PUF domain R4-VGL was 3.22 log2 enrichment (interaction score); in the assay with PUM1 PUF domain R3-GCW, 1.82 log2 enrichment (interaction score); with PUM1 PUF domain R4-GRI it was 3.58 log2 enrichment (interaction score); in the assay with PUM1 PUF domain R6-RWG, 5.05 log2 enrichment (interaction score).

In the case of “GGCUAGAACUAGUGGAUCCCCCGGCGCCCGGCGGCUCGAGCCCGGGUAAGUCUAAAUAGUCUGCAUGCCGCCGGGCGCCAUGCCUGCAGGUCGACUCUAGAAAACAUG”, the binding signal with PUM1 PUF domain R7-ERA was 2.68 log2 enrichment (interaction score).

As to “GGCUAGAACUAGUGGAUCCCCCGGCGCCCGGCGGCUCGAGCCCGGGUAAGUGUAAUUAGUCUGCAUGCCGCCGGGCGCCAUGCCUGCAGGUCGACUCUAGAAAACAUG”, the binding signal was 3.22 log2 enrichment (interaction score) with PUM1 PUF domain R3-GCW and 3.82 log2 enrichment (interaction score) with PUM1 PUF domain R3-RRG.

As for “GGCUAGAACUAGUGGAUCCCCCGGCGCCCGGCGGCUCGAGCCCGGGUAAGUGUAAGUAGUCUGCAUGCCGCCGGGCGCCAUGCCUGCAGGUCGACUCUAGAAAACAUG”, the binding signal in the assay with PUM1 PUF domain R3-RRG was 0.28 log2 enrichment (interaction score).

With “GGCUAGAACUAGUGGAUCCCCCGGCGCCCGGCGGCUCGAGCCCGGGUAAGUGUCAAUAGUCUGCAUGCCGCCGGGCGCCAUGCCUGCAGGUCGACUCUAGAAAACAUG”, the binding signal in the assay with PUM1 PUF domain R5-KSC is 5.14 log2 enrichment (interaction score).

Turning to “GGCUAGAACUAGUGGAUCCCCCGGCGCCCGGCGGCUCGAGCCCGGGUAAGUGAAAAUAGUCUGCAUGCCGCCGGGCGCCAUGCCUGCAGGUCGACUCUAGAAAACAUG”, in the assay with PUM1 PUF domain R6-RWG, the binding signal is 3.42 log2 enrichment (interaction score).
